From PubChem BioAssay
Pf growth 96h – P. falciparum growth inhibition at 96 hour, primary screen for plastid delayed-death inhibitors; 320,000 tested, 6.9% active; P. falciparum luciferase reporter growth, 96 h; AID 504834; Potency, µM (titrated, usually from 28.7 µM), actives largely listed as inhibitors
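P. falciparum expressing integrated firefly luciferase, in erythrocytes at 2% hematocrit, 0.05% parasitemia, incubated with compounds 96 h at 37 C, 5% CO2. Growth inhibition read as loss of luminescence; two-generation exposure targets delayed-death apicoplast inhibitors.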
HCMV antiviral – human cytomegalovirus inhibition; HFF cells, HCMV-luciferase reporter, 72 h; hits give low values; activity change, negative = inhibition, % at 57.5 µM; 410,000 tested, 4.5% active; in the data active = activity change below about -60%; inconclusive = no clear call, values can overlap the other calls; inactive = above about -39%
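Human foreskin fibroblasts infected with luciferase-reporter HCMV at MOI 1 PFU/cell, compounds at two doses. Luciferase measured 72 h post infection; normalized to buffer-only basal and Salinomycin (10uM) controls.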
Lassa entry inh – inhibitors of Lassa virus binding or cell entry; 300,000 tested, 1.2% active; Potency, µM (titrated, usually from 37.9 µM), hits mostly inhibitors; AID 540256; Lassa virus pseudotype entry inhibition, cell reporter; calls by dose curve; tested in HEK293 cells; also: nearly all actives have a fitted effect of over 50% in size
Marburg entry inh – blocks Marburg virus binding to or entry into cells; Marburg virus pseudotyped entry inhibition, cell reporter; Potency, µM (series often up to 37.8 µM), usual class: inhibitors; 300,000 tested, 1.8% active; AID 540276; calls by dose curve; tested in HEK293 cells
HCV inh – blocks hepatitis C virus | Huh7.5.1 HCVcc-Cre infection, luciferase reporter, 44 h | 340,000 tested, 3.4% active | Potency, µM (titrated, usually from 41.8 µM), actives largely listed as inhibitors
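Cells seeded at 1,000/well and cultured 4 h, then compounds added followed by HCVcc-Cre virus (~0.5 moi). After 44 h further culture, luciferase substrate was added, plates held 15 min at room temperature, and luminescence read for 15 sec.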
Pf growth 48h – P. falciparum growth inhibition at 48 hours (one generation) | P. falciparum luciferase growth in erythrocytes, 48 h | Potency, µM (doses to about 28.7 µM), usual class: inhibitors | 310,000 tested, 5.9% active
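In quantitative HTS format, infected erythrocytes bearing luciferase-reporter parasites were treated for a single generation at 37 C. Luminescence after adding detection reagent served as the growth measure.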
A number is an active result. An excerpt weighted towards active compounds, which were near 14% of everything screened. Unless noted, calls follow the shape of the dose curve; as a rule, active = well fitted inhibition curve with a large enough effect; inconclusive = small, poorly fitted or top-dose-only effect, or another doubt; inactive = no such curve, though single readings can be large or run the other way.

`O=C(CSc1nc(N2CCOCC2)nc(N2CCOCC2)n1)Nc1cccc(C(F)(F)F)c1` gave Pf growth 96h 2.1µM, HCMV antiviral inactive, Lassa entry inh inactive, Marburg entry inh inactive, HCV inh inactive and Pf growth 48h inactive.
For CCOc1cc(C(=S)N2CCOCC2)ccc1OS(=O)(=O)c1ccccc1[N+](=O)[O-] the results were Pf growth 96h 5.9µM, HCMV antiviral inconclusive, Lassa entry inh inconclusive, Marburg entry inh inactive, HCV inh inactive and Pf growth 48h inconclusive.
For CCCCCCn1c(=O)n2n(c1=O)[C@@H]1CN(S(=O)(=O)c3ccc(C)cc3)C[C@]1(O)[C@@H](OC(=O)Nc1cccs1)C2 the results were HCMV antiviral inactive.
`O=C(c1ccco1)N(CCC(c1ccccc1)c1ccco1)Cc1ccc(F)cc1` (stereo not drawn) gave Pf growth 96h inconclusive, HCMV antiviral inactive, Lassa entry inh 23µM, Marburg entry inh inconclusive, HCV inh inconclusive and Pf growth 48h inconclusive.
`O=C1C(=Cc2ccc(Cl)cc2)Cc2ccccc21` gave HCMV antiviral inactive.
Screening O=C(c1cc2cc(F)ccc2[nH]1)N(Cc1cccnc1)CC1CCCN(C2CCCCC2)C1 (stereo not drawn) returned Pf growth 96h inconclusive, HCMV antiviral inactive, HCV inh inconclusive and Pf growth 48h 2.62µM.
`Cc1nn2cc(-c3cccc(Cl)c3)cnc2c1Br` gave Pf growth 96h inactive, HCMV antiviral inactive, Lassa entry inh inactive, Marburg entry inh inconclusive, HCV inh inconclusive and Pf growth 48h inactive.
CCOP(=O)(OCC)c1nc(/C=C/c2ccccc2)oc1NCc1ccccc1 was read as Pf growth 96h inactive, HCMV antiviral inactive, Lassa entry inh inactive, Marburg entry inh inconclusive, HCV inh inconclusive and Pf growth 48h 11.7µM.
Cn1c(SSc2ccc(-c3cccnc3)n2C)ccc1-c1cccnc1 was read as HCMV antiviral inactive, Lassa entry inh inconclusive, Marburg entry inh 13µM and HCV inh inactive.
For CC(NC(=O)Cn1c(=O)oc2cc(S(=O)(=O)NCc3ccccc3)ccc21)c1ccccc1 (stereo not drawn) the results were HCMV antiviral inactive and Marburg entry inh inactive.
For CCCCCSc1cc(O)c(C(CNC)C(C)C)cc1OC (stereo not drawn) the results were Pf growth 96h 0.47µM, HCMV antiviral inactive, Lassa entry inh inconclusive, Marburg entry inh 18µM, HCV inh inconclusive and Pf growth 48h 0.41µM.
For COc1ccc(NC(=O)CN2CCC(n3c(C)nc4cc(F)ccc43)CC2)c(OC)c1 the results were Pf growth 96h inactive, HCMV antiviral inactive, Lassa entry inh inactive, Marburg entry inh inactive, HCV inh inactive and Pf growth 48h inconclusive.
For COc1cc(Cl)c(C)cc1NS(=O)(=O)c1c(C)nc2sccn2c1=O the results were HCMV antiviral inactive and Lassa entry inh inactive.
`O=c1c2ccccc2nc2oc3ccccc3n12` gave Pf growth 96h 13.1µM, HCMV antiviral inactive, Lassa entry inh inconclusive, Marburg entry inh inconclusive, HCV inh inactive and Pf growth 48h inactive.
CN1C(=O)CC(C(=O)Nc2ccc(F)cc2)SC1=Nc1ccc2c(c1)OCO2 (stereo not drawn) was read as Pf growth 96h inactive, Lassa entry inh inactive, Marburg entry inh inactive, HCV inh inactive and Pf growth 48h inconclusive.
Screening O=C(CCl)N(C/C=C/c1ccccc1)c1ccc2c(c1)OCCO2 returned Pf growth 96h inconclusive, HCMV antiviral inactive, Lassa entry inh inconclusive, Marburg entry inh inactive, HCV inh 2.2µM and Pf growth 48h inconclusive.
For Cc1ccc(C(c2nnnn2C(C)(C)C)N(Cc2ccco2)Cc2cccs2)cc1 (stereo not drawn) the results were HCMV antiviral inactive, Lassa entry inh inconclusive, Marburg entry inh inconclusive, HCV inh inconclusive and Pf growth 48h 13.1µM.
Screening CCCCCc1ccc(-c2ccc(OC)cc2)nc1 returned Pf growth 96h 10µM, HCMV antiviral inactive, Lassa entry inh inactive, Marburg entry inh inactive, HCV inh inactive and Pf growth 48h inactive.
`OC(CNCc1ccco1)COc1ccccc1` (stereo not drawn) gave Pf growth 96h inactive, HCMV antiviral inactive, Lassa entry inh inactive, Marburg entry inh inconclusive, HCV inh inactive and Pf growth 48h inactive.
Screening CN1CCN(c2ccc(NC(=O)COc3ccccc3)cc2Cl)CC1 returned Pf growth 96h inactive, HCMV antiviral inactive, Lassa entry inh inactive, Marburg entry inh inconclusive, HCV inh inactive and Pf growth 48h inactive.
Screening CCc1ccc(CNC(=O)c2sc3nc[nH]c(=O)c3c2C)cc1 returned HCMV antiviral inactive and Lassa entry inh inconclusive.
For CCC(NC(=O)NC1CCCCC1)c1ccccc1 (stereo not drawn) the results were Pf growth 96h inactive, HCMV antiviral inactive, HCV inh inactive and Pf growth 48h inactive.
COc1cccc2c1cc1c(=O)n(CC(=O)N3CCN(c4ccccc4F)CC3)nc(C)n12 was read as HCMV antiviral inactive and Marburg entry inh inactive.
Screening Brc1ccc(-c2ccc(/C=N/Nc3nc4ccccc4[nH]3)o2)cc1 returned Pf growth 96h 13.1µM, HCMV antiviral inactive, HCV inh inactive and Pf growth 48h 0.415µM.
CCC(c1nnc(SCC(=O)Nc2ccc(Cl)cc2C(F)(F)F)n1C1CCCCC1)N(C)C (stereo not drawn) was read as Pf growth 96h inconclusive, HCMV antiviral inactive, Lassa entry inh 12.6µM, Marburg entry inh inconclusive, HCV inh inactive and Pf growth 48h inconclusive.
For Cc1cccc(C(=O)OC(C)CN2CCOCC2)c1 (stereo not drawn) the results were Pf growth 96h 9.3µM, HCMV antiviral inactive, Lassa entry inh inconclusive, Marburg entry inh inactive, HCV inh inactive and Pf growth 48h inactive.
Screening Cc1ccccc1C1=NOC2CN(C(=O)c3ccc4c(c3)OCO4)CC12 (stereo not drawn) returned HCMV antiviral inactive.
For CCCN1C(=O)c2ccccc2NC1c1ccc(Br)cc1 (stereo not drawn) the results were Pf growth 96h inactive, HCMV antiviral inactive, Lassa entry inh inconclusive, Marburg entry inh inconclusive, HCV inh inactive and Pf growth 48h inconclusive.
Cc1ccccc1-n1c(SCc2cccc(F)c2)nc2[nH]ncc2c1=O was read as Pf growth 96h inconclusive, HCMV antiviral inactive, Lassa entry inh inactive, Marburg entry inh inactive, HCV inh inactive and Pf growth 48h inconclusive.
CCC(CC)NC(=O)Cc1ccc(S(=O)(=O)N2CCOCC2)s1 was read as Pf growth 96h inactive, HCMV antiviral inactive, Lassa entry inh inactive, Marburg entry inh inactive and HCV inh inactive.
